According to PMC5540273 (PLoS ONE, 2017):

Legend:
Details in all cases: concentration: 1 μM,replicates: in singlicate; n = 1
MAP3K15 = test system: MAP3K15
MAP3K1 = test system: MAP3K1
MAP3K2 = test system: MAP3K2
MAP3K3 = test system: MAP3K3
MAP3K4 = test system: MAP3K4
MAP4K2 = test system: MAP4K2
MAP4K3 = test system: MAP4K3
MAP4K4 = test system: MAP4K4
MAP4K5 = test system: MAP4K5
MAPKAPK2 = test system: MAPKAPK2
MAPKAPK5 = test system: MAPKAPK5
MARK1 = test system: MARK1
MARK2 = test system: MARK2
MARK3 = test system: MARK3
MARK4 = test system: MARK4
MAST1 = test system: MAST1
MEK1 = test system: T1, MEK1
T1 construct: gene MAP2K1

MEK2 = test system: T2, MEK2
T2 construct: gene MAP2K2

MEK3 = test system: T3, MEK3
T3 construct: gene MAP2K3

MEK4 = test system: T4, MEK4
T4 construct: gene MAP2K4
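Note: KINOMEscan kinase panel screen.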

SMILES	%Inh (MAP3K15) [%]	%Inh (MAP3K1) [%]	%Inh (MAP3K2) [%]	%Inh (MAP3K3) [%]	%Inh (MAP3K4) [%]	%Inh (MAP4K2) [%]	%Inh (MAP4K3) [%]	%Inh (MAP4K4) [%]	%Inh (MAP4K5) [%]	%Inh (MAPKAPK2) [%]	%Inh (MAPKAPK5) [%]	%Inh (MARK1) [%]	%Inh (MARK2) [%]	%Inh (MARK3) [%]	%Inh (MARK4) [%]	%Inh (MAST1) [%]	%Inh (MEK1) [%]	%Inh (MEK2) [%]	%Inh (MEK3) [%]	%Inh (MEK4) [%]
Cc1cc2cn[nH]c2cc1-c1cccc2c(N)c(C(N)=O)nnc12	82	31	72	78	28	25	74	34	62	42	16	0	5	0	0	36	28	45	58	68
Nc1nc(Nc2ccccc2)cc(-c2ccc3c(N)n[nH]c3c2)n1 [GSK2225749]	10	10	11	16	0	16	0	28	6	0	0	8	0	0	8	18	0	9	5	23
Cl.Oc1cc(-c2nc(-c3ccccc3)[nH]c2-c2ccncc2)ccc1Cl [SB-386023]	18	24	29	38	54	18	0	19	4	28	0	0	2	0	9	21	0	2	7	23
Cc1n[nH]c2ccc(-c3cc(OC[C@@H](N)Cc4ccccc4)cnc3-c3ccoc3)cc12.O=C(O)C(F)(F)F.O=C(O)C(F)(F)F [GSK507358]	0	6	90.6	92	6	98.6	77	98.1	94.3	0	0	0	0	0	0	0	37	36	82	35
CNC(=O)c1ccccc1Sc1ccc2c(/C=C/c3ccccn3)n[nH]c2c1	0	18	0	38	10	54	28	20	25	0	0	0	35	1	6	0	0	0	0	0
CC(C)N1C(=O)Cc2cc(Nc3ncc(C(F)(F)F)c(NCc4cccc(S(C)(=O)=O)c4)n3)ccc21	42	0	59	47	2	0	0	24	10	0	25	27	38	42	25	48	27	47	51	37
COc1ccc(C[C@@H](CN)NC(=O)c2cc(Br)c(-c3ccnc4[nH]ccc34)s2)cc1.Cl.Cl [GSK1389063]	7	3	73	67	0	74	39	51	8	0	0	0	54	63	1	0	1	22	95.2	69
CCN(CC)CCCCNc1ncc2cc(-c3c(Cl)cccc3Cl)c(NC(=O)NC(C)(C)C)nc2n1	0	23	88	89	71	51	74	0	71	0	8	0	23	1	2	13	23	–	34	0
CCN(CC)CCOc1ccc(Nc2ncc3cc(-c4c(Cl)cccc4Cl)c(=O)n(C)c3n2)cc1 [SB-601273]	0	17	99.3	99.7	99.6	91	99.5	–	99.6	0	0	20	87	84	6	48	98.1	98.7	38	47
NC(=O)c1cc(-c2ccccc2)cc2c(C3CCNCC3)c[nH]c12 [GSK301362]	9	18	70	20	11	0	48	22	2	1	0	0	0	0	5	0	0	0	35	34
Cl.Cl.NC[C@H](Cc1ccc(C(F)(F)F)cc1)NC(=O)c1cc(Br)c(-c2ccnc3[nH]ccc23)s1 [GSK1487252]	0	10	15	0	7	0	14	11	0	0	0	0	0	47	0	0	0	0	77	23
C[C@H]1Oc2cc(cnc2N)-c2c(nn(C)c2C#N)CN(C)C(=O)c2ccc(F)cc21	0	58	8	26	0	0	5	9	14	0	0	15	9	0	6	6	0	30	83	65
Cc1ccc(-n2nc(C(C)(C)C)cc2NC(=O)Nc2ccc(OCCN3CCOCC3)c3ccccc23)cc1 [GW839464]	0	0	1	12	30	0	0	90.2	0	0	0	18	21	2	7	0	0	0	0	0
